# According to a collection of fitness landscapes (doi:10.1016/j.celrep.2020.107928):
# In all, about 81,000 sequences were measured (“one-hybrid fitness for binding NBS DNA”: median about -0.1, highest 2% from about 0.36 on). The entries come from a sample that favours the highest values as a whole.
# B1: Caulobacter ParB omega fusion; a variant is named by its letters at X, in order, B8GW30 (parent)
# chain: MESVVVGEPGMSEGRRGLGRGLSALLGEVDAAPAQAPGEQLGGSREAPIEILQRNPDQPRRTFREEDLEDLSNSIREKGVLQPILVRPSPDTAGEYQIVAGERAWRAAQRAGLKTVPIMVRELDDLAVLEIGIIENVQRADLNVLEEALSYKVLMEKFERTQENIAQTIGKSXSHVANXMRLLXLPDEVQSYLVSGELTAXHARAIAAAADPVALAKQIIEGGLSVRETEALARKAPNLSAGKSKGGRPPRVKDTDTQALESDLSSVLGLDVSIDHRGSTGTLTITYATLEQLDDLCNRLTRGI
# Variants of: B1
# Experiment: one-hybrid fitness for binding NBS DNA (the Noc-binding site; scaled: cognate 1, non-cognate 0); higher = stronger binding
# Conditions: with NBS DNA site
# In short: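 Pre- and post-selection plasmids were Illumina-sequenced, three replicate libraries were pooled, and any variant with under 10 reads was removed. The libraries were Caulobacter ParB with four specificity codons randomised, selected in E. coli USO through a HIS3 reporter whose site is 19 bp from the promoter. Cells grew 48 hours at 37°C on M9 without histidine, with 0.1 mM IPTG and 5 mM 3-AT. Fitness is the log change in variant-to-wild-type read ratio, rescaled against cognate and non-cognate.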
row,Variant,one-hybrid fitness for binding NBS DNA
1,QYAA,0.237
2,RQRI,≤ 0.2
3,SPGV,≤ 0.2
4,RRPE,≤ 0.2
5,QMVE,≤ 0.2
6,VKVA,≤ 0.2
7,CPHR,≤ 0.2
8,FHQR,≤ 0.2
9,QCCV,≤ 0.2
10,QRFV,0.275
11,QRCV,0.406
12,QRQV,0.397
13,SFRV,≤ 0.2
14,DFQV,≤ 0.2
15,QRAV,0.424
16,QCQV,≤ 0.2
17,QPQV,≤ 0.2
18,QPCV,≤ 0.2
19,SFQV,0.447
20,QCAV,≤ 0.2
21,SHME,≤ 0.2
22,HLRR,≤ 0.2
23,GKSS,≤ 0.2
24,QVST,0.318

row,Variant,one-hybrid fitness for binding NBS DNA
1,ALAR,≤ 0.2
2,NTES,≤ 0.2
3,QCYV,≤ 0.2
4,QPRV,≤ 0.2
5,QRGV,0.452
6,QTYV,≤ 0.2
7,QSGV,≤ 0.2
8,QKDV,≤ 0.2
9,QTRV,0.576
10,QKYV,≤ 0.2
11,QCGV,0.221
12,QKRV,0.41
13,QCRV,0.525
14,QTDV,≤ 0.2
15,LALN,≤ 0.2
16,NRHK,≤ 0.2
17,IQAC,≤ 0.2
18,EASL,≤ 0.2
19,KDSS,≤ 0.2
20,WRLM,≤ 0.2
21,VHFW,≤ 0.2
22,QCHV,0.214
23,QHYV,≤ 0.2
24,QRHV,0.439

row,Variant,one-hybrid fitness for binding NBS DNA
1,QRNV,0.453
2,QRDV,≤ 0.2
3,QHRV,0.378
4,QPHV,≤ 0.2
5,QCNV,≤ 0.2
6,QRRV,0.574
7,QHQV,≤ 0.2
8,QREV,≤ 0.2
9,QRYV,0.348
10,KSRF,≤ 0.2
11,EDAY,≤ 0.2
12,VSIE,≤ 0.2
13,RVLI,≤ 0.2
14,FHTT,≤ 0.2
15,NSFQ,≤ 0.2
16,LEVT,≤ 0.2
17,QGST,≤ 0.2
18,QHSQ,≤ 0.2
19,QSSN,≤ 0.2
20,QLSS,0.317
21,QHSC,≤ 0.2
22,QSST,0.424
23,QLSH,≤ 0.2
24,QAST,0.395

row,Variant,one-hybrid fitness for binding NBS DNA
1,QASN,≤ 0.2
2,QHST,0.446
3,QLST,0.413
4,QASD,≤ 0.2
5,TKRI,≤ 0.2
6,FEYS,≤ 0.2
7,SKTD,≤ 0.2
8,HPSA,≤ 0.2
9,RYAA,≤ 0.2
10,WFRC,≤ 0.2
11,AMMM,≤ 0.2
12,SFTI,≤ 0.2
13,QPST,≤ 0.2
14,QIST,0.311
15,QCST,0.553
16,KDHS,≤ 0.2
17,NTKT,≤ 0.2
18,QTVT,0.517
19,DTKT,≤ 0.2
20,QTKT,0.883
21,IWTS,≤ 0.2
22,SWRY,≤ 0.2
23,VSWL,≤ 0.2
24,RRWC,0.393

row,Variant,one-hybrid fitness for binding NBS DNA
1,MVES,≤ 0.2
2,MVEC,0.453
3,MVER,0.34
4,RKRC,0.4
5,RKYC,≤ 0.2
6,RSWC,≤ 0.2
7,RCWC,≤ 0.2
8,RRYC,0.313
9,RRDC,0.318
10,RKDC,≤ 0.2
11,RRRC,0.39
12,RQIE,≤ 0.2
13,ITGG,≤ 0.2
14,VFDW,≤ 0.2
15,QNAP,≤ 0.2
16,SDVV,≤ 0.2
17,ANIL,≤ 0.2
18,GEAG,≤ 0.2
19,AWVG,≤ 0.2
20,LYSD,≤ 0.2
21,VKHG,≤ 0.2
22,FRVT,≤ 0.2
23,LRPY,≤ 0.2
24,RPRC,≤ 0.2

row,Variant,one-hybrid fitness for binding NBS DNA
1,RCRC,0.391
2,RSRC,0.355
3,AGSH,≤ 0.2
4,ISGM,≤ 0.2
5,RNRR,0.504
6,RNKS,0.489
7,RNIR,≤ 0.2
8,RNKR,0.535
9,RNVR,≤ 0.2
10,RNVS,≤ 0.2
11,RNKH,0.237
12,RNNS,0.388
13,RNYR,≤ 0.2
14,RNKN,≤ 0.2
15,RNDS,≤ 0.2
16,RNNP,≤ 0.2
17,GHAT,≤ 0.2
18,RHRC,0.295
19,IAAT,≤ 0.2
20,AKCT,≤ 0.2
21,RNND,≤ 0.2
22,RNNR,0.381
23,RNDR,≤ 0.2
24,TPFG,≤ 0.2

row,Variant,one-hybrid fitness for binding NBS DNA
1,MWSR,≤ 0.2
2,HRYM,≤ 0.2
3,RPVC,≤ 0.2
4,RCVC,≤ 0.2
5,RRLC,0.301
6,RRHC,0.363
7,RRKC,0.375
8,RRVC,0.414
9,PACV,≤ 0.2
10,QHSI,≤ 0.2
11,QQRH,0.645
12,QQFF,≤ 0.2
13,QQRP,0.312
14,QQQH,≤ 0.2
15,QQQS,0.428
16,QQRL,0.329
17,QQRS,0.714
18,QQRD,0.286
19,QQQN,≤ 0.2
20,QQRF,0.387
21,QQYF,≤ 0.2
22,KQRS,0.224
23,DWKY,≤ 0.2
24,RGQM,≤ 0.2

row,Variant,one-hybrid fitness for binding NBS DNA
1,NLNF,≤ 0.2
2,VHRM,≤ 0.2
3,GFMT,≤ 0.2
4,YDNR,≤ 0.2
5,NHAS,≤ 0.2
6,GPQT,≤ 0.2
7,EHTR,≤ 0.2
8,QQSS,0.436
9,QQWG,≤ 0.2
10,QQSN,≤ 0.2
11,QQHS,0.476
12,QQWF,≤ 0.2
13,QQRN,0.466
14,QQHD,≤ 0.2
15,QQDN,≤ 0.2
16,QQSH,0.208
17,QQYN,≤ 0.2
18,QQHN,≤ 0.2
19,QQWS,0.397
20,AVSG,≤ 0.2
21,DTKE,≤ 0.2
22,VVTF,≤ 0.2
23,TFLI,≤ 0.2
24,TFAN,≤ 0.2

row,Variant,one-hybrid fitness for binding NBS DNA
1,CKWT,≤ 0.2
2,QQGN,≤ 0.2
3,QQGP,≤ 0.2
4,QQLS,0.373
5,QQGS,0.443
6,QQLH,0.22
7,QQDS,0.282
8,QQYS,0.406
9,QQLP,≤ 0.2
10,QQNM,0.206
11,QQNS,0.515
12,DMCG,≤ 0.2
13,LNDN,≤ 0.2
14,HIRY,≤ 0.2
15,MHFS,≤ 0.2
16,ATTP,≤ 0.2
17,ESGF,≤ 0.2
18,LAAR,≤ 0.2
19,SNHH,≤ 0.2
20,VFVQ,≤ 0.2
21,PNVF,≤ 0.2
22,NEKR,≤ 0.2
23,QQFS,0.284
24,QQAM,≤ 0.2

row,Variant,one-hybrid fitness for binding NBS DNA
1,QQAS,0.435
2,VHVQ,≤ 0.2
3,TYPP,≤ 0.2
4,SRMD,≤ 0.2
5,YAHL,≤ 0.2
6,QRVT,0.69
7,NRKT,0.213
8,DRKT,≤ 0.2
9,QRKT,0.848
10,SAIP,≤ 0.2
11,QINI,≤ 0.2
12,TTKR,0.372
13,TTRR,0.378
14,TTVR,≤ 0.2
15,TCKR,0.262
16,TTYR,≤ 0.2
17,TTDR,≤ 0.2
18,LKIL,≤ 0.2
19,PMKT,≤ 0.2
20,LRKL,≤ 0.2
21,DLDT,≤ 0.2
22,NAVF,≤ 0.2
23,TRTI,≤ 0.2
24,AVGC,≤ 0.2

row,Variant,one-hybrid fitness for binding NBS DNA
1,RCVT,0.319
2,RRKT,0.814
3,RGKT,0.24
4,RRVT,0.755
5,RRKW,0.351
6,GGMT,≤ 0.2
7,TPSP,≤ 0.2
8,YMFT,≤ 0.2
9,KCVR,≤ 0.2
10,KLKR,0.319
11,KRKR,0.849
12,DRKR,0.238
13,DRVR,≤ 0.2
14,KRVR,0.456
15,IHAG,≤ 0.2
16,CWRR,≤ 0.2
17,HRDS,≤ 0.2
18,RKDS,0.412
19,RKNN,≤ 0.2
20,RKNS,0.606
21,RKND,≤ 0.2
22,RKDD,≤ 0.2
23,RKDP,≤ 0.2
24,FIER,≤ 0.2

row,Variant,one-hybrid fitness for binding NBS DNA
1,PSMI,≤ 0.2
2,ECPR,≤ 0.2
3,EAPR,0.408
4,EAPF,0.532
5,EAPH,≤ 0.2
6,EAIR,≤ 0.2
7,EAPS,≤ 0.2
8,HVLW,≤ 0.2
9,ITMG,≤ 0.2
10,VHNR,≤ 0.2
11,LWVP,≤ 0.2
12,VKGG,≤ 0.2
13,EIGT,≤ 0.2
14,RTRT,0.704
15,RTQC,≤ 0.2
16,RTIT,0.352
17,RTYT,0.494
18,RTET,0.234
19,RTSP,≤ 0.2
20,RTSH,0.207
21,RTQM,≤ 0.2
22,RTPT,0.201
23,RTWT,0.356
24,RTST,0.565

row,Variant,one-hybrid fitness for binding NBS DNA
1,RTQT,0.537
2,GGKA,≤ 0.2
3,AFLS,≤ 0.2
4,RKPM,≤ 0.2
5,QSHF,≤ 0.2
6,CTPF,≤ 0.2
7,PLPM,≤ 0.2
8,KIKM,≤ 0.2
9,HHNR,≤ 0.2
10,NSTM,≤ 0.2
11,RTGG,≤ 0.2
12,RTGT,0.575
13,RTGC,≤ 0.2
14,YFNT,≤ 0.2
15,RSSK,≤ 0.2
16,RCSK,≤ 0.2
17,RRYK,0.202
18,RRRK,0.41
19,RRSK,0.378
20,RRDK,≤ 0.2
